Rows were chosen to be rich in hits. Some 11% of all compounds tested hit in one or more screens of this group.
ALDH1A1 inh – qHTS Assay for Inhibitors of Aldehyde Dehydrogenase 1 (ALDH1A1). Purified ALDH1A1, NADH fluorescence, propionaldehyde substrate. hit rate 7.3% among 220,000. Aldehyde dehydrogenase 1A1 (Homo sapiens), P00352. Potency, µM (highest dose often 75.3 µM), inactives show top-dose activity, negative = inhibition, hits mostly inhibitors;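 also: potency is read from the fitted curve at half-maximal effect; plate controls were no enzyme wells and a reference inhibitor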
IMPase cell inh – qHTS Assay for Identifying the Cell-Membrane Permeable IMPase Inhibitors; inhibition (IP1 accumulation), % at 46.1 µM; AID 901, 2007; CHO-M1 cells, IP1 accumulation, HTRF TR-FRET ratio; 120,000 tested, under 10 active; Inositol monophosphatase 1 (Rattus norvegicus), P97697; active = well fitted curve in the direction sought with a large enough effect in the signal ratio, not every such curve was filed as active; inconclusive = small, poorly fitted or top-dose-only effect, or a change in a side signal; inactive = no such curve, though single readings can be large or run the other way; the % refers to the signal ratio;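 also: cells stimulated with carbachol in lithium chloride buffer; plate controls were DMSO basal wells for no effect and reference inhibitor wells for full effect; higher means more IMPase inhibition seen as more IP1 and lower FRET ratio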
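In this qHTS, compounds (final up to 46 uM) act on CHO-M1 cells that are then activated through the M1 receptor with carbachol, in pH 7.4 buffer containing 50 mM LiCl, for 30 min. IP1 accumulation is quantified by the IP-One immunoassay.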
IMPase Li cell – qHTS Assay for Identifying the Cell-Membrane Permeable IMPase Inhibitors: Potentiation with Lithium; CHO-M1 cells, IP1 TR-FRET (IP-One), carbachol + lithium; Potency, µM (titrated, usually from 59.4 µM), without a hit: top-dose activity, negative = IMPase inhibition, most hits filed as inhibitors; hit rate 0.35% among 210,000; AID 1457, 2008; active = well fitted curve in the direction sought with a large enough effect; inconclusive = small, poorly fitted or top-dose-only effect, or another doubt; inactive = no such curve, though single readings can be large; an effect the other way counts as inactive or inconclusive;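 also: IP1 builds up when IMPase is blocked and the TR-FRET signal falls; potency is read from the fitted curve at half-maximal effect; plate controls were basal vehicle for no effect and high inhibitor control for full effect; nearly all actives have a fitted effect of over 50% in size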
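CHO-M1, 2000 cells/well, 16–30 h culture; cpd + low Li+, 30 min 37C; lysis with d2-IP1/Eu-anti-IP1 Ab, 10 min RT; TR-FRET 665/620 ratio and 620 channel; AC50 via Hill.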
ALOX12 inhib – qHTS Assay for Inhibitors of 12-hLO (12-human lipoxygenase); purified 12-hLO, xylenol orange hydroperoxide absorbance; Potency, µM (series often up to 57.1 µM), inactives show at the highest dose activity change, negative = inhibition, usual class: inhibitors; hit rate 0.12% among 150,000; AID 1452, 2008; active = well fitted curve in the direction sought with a large enough effect; inconclusive = small, poorly fitted or top-dose-only effect, or another doubt; inactive = no such curve, though single readings can be large; an effect the other way counts as inactive or inconclusive; also: potency is read from the fitted curve at half-maximal effect; nearly all actives have a fitted effect of over 55% in size
Target sequence (P18054 whole entry, looked up): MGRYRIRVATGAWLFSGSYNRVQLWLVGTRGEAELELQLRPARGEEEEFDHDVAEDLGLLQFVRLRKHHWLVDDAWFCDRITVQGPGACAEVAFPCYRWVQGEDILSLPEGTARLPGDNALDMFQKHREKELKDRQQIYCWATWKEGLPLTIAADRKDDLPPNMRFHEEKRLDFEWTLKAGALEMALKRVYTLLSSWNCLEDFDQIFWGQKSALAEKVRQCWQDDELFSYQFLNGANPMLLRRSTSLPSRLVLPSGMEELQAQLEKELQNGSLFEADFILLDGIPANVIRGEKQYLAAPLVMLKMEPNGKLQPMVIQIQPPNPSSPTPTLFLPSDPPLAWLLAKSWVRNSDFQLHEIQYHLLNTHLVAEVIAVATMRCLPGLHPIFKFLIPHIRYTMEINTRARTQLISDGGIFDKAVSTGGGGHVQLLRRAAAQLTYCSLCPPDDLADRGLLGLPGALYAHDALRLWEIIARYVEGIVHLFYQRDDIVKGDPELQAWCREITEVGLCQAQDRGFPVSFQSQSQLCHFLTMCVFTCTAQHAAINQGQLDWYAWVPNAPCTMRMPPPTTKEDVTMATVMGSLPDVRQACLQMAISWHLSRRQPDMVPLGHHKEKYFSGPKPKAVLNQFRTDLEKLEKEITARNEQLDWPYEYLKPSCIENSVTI
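Xylenol orange chromogenic assay: hydroperoxide from 12hLO oxidises Fe(II), giving red-shifted Fe(III)-XO absorbance. Conditions: 150 nM enzyme, 40 uM arachidonic acid, 25 mM Hepes pH 7.0, 0.01% Triton X-100, 30 min, room temperature.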
HPGD inh – qHTS Assay for Inhibitors of HPGD (15-Hydroxyprostaglandin Dehydrogenase) | 15-hydroxyprostaglandin dehydrogenase [NAD(+)] (Homo sapiens), P15428 | purified HPGD, NADH fluorescence kinetic, PGE2 substrate | Potency, µM, inactives show at the top dose activity change, negative = inhibition, actives largely listed as inhibitors | hit rate 4.3% among 150,000 | AID 894, 2007; also: potency is read from the fitted curve at half-maximal effect
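20 nM HPGD preincubated 15 min at room temperature with compound in 50 mM Tris-HCl pH 8, 0.01% Tween 20. Started with 1 mM NAD+ and 30 uM prostaglandin E2; NADH fluorescence (360/450 nm) read 5 times over 30-s intervals, last minus first.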
PNC assembly inh – High Content Assay for Compounds that inhibit the Assembly of the Perinucleolar Compartment. AID 2417, 2010. activity change (PNC), negative = inhibition, % at 10 µM. PC3M PTB-GFP, PNC prevalence imaging, 16 h; active compounds read low. hit rate 3.1% among 140,000;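 active = readout at or below -70, meaning at least 70% loss of cells showing the perinucleolar compartment, a nuclear body marking cancer cells; inconclusive = readout between -30 and a set limit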;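 also: plate controls were DMSO wells for no effect and camptothecin positive control wells for full effect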
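Compounds are pinned in duplicate onto adhered PC3M cells stably expressing GFP-tagged PTB and incubated 16 h at 37 C. Cells are then fixed, nuclei stained with Hoechst, and PNC-positive cells counted.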
* = called active by the depositor; ? = inconclusive; · = not tested or not shown; ! = not active in a repeat; [ ] = another dose, or the depositor's remark. Unless noted, calls follow the shape of the dose curve; as a rule, active = well fitted inhibition curve with a large enough effect (not every such curve was filed as active); inconclusive = small, poorly fitted or top-dose-only effect, or another doubt; inactive = no such curve, though single readings can be large or run the other way. Unless noted, % is scaled to controls: 0 for no effect and ±100 for the full control effect.

SMILES	ALDH1A1 inh	IMPase cell inh	IMPase Li cell	ALOX12 inhib	HPGD inh	PNC assembly inh
Oc1c(C(Nc2cccc(C(F)(F)F)c2)c2ccncc2)ccc2cccnc12 (centres undefined)	18µM*	·	7%	·	·	·
CN(C)c1ncc2nc(-c3cc(F)cc(F)c3)c(=O)n(-c3ccccc3)c2n1	18%	·	-13%	·	·	·
CCOC(=O)c1ccc(N(CC(=O)NC2CCCC2)C(=O)CNC(=O)c2ccco2)cc1	-8%	-3	19%[38.3 µM]	0%	-6%	-85*
COc1cccc(OC)c1C(=O)NC1C(=O)N2C1SC(C)(C)C2C(=O)O (centres undefined)	-11%	·	7%	-7%	-8%	·
CCCCN(C)C(=S)Nc1ccsc1C(=O)OC	?	·	7%	·	·	·
COc1ccc(CNC(=O)C(c2ccc(C)o2)N(C(=O)c2csnn2)c2ccc(C(C)C)cc2)cc1 (centres undefined)	2µM*	6	47%[38.3 µM]	-1%	-11%	-22
O=C(c1cc(C(F)(F)F)cc(C(F)(F)F)c1)N1CCC[C@@]2(CCN(c3ccccc3)C2)C1	-6%	·	7%	-18%	-10%	·
CC1(C)Cn2c(nnc2-c2cccc(O)c2)S1	?	2	11%[38.3 µM]	-6%	16µM*	39
CCc1ccc(NC(=O)C(CC)n2nnc(C(=O)OC)c2C(=O)OC)cc1 (centres undefined)	·	1	·	·	·	·
Cc1ccc(-c2nn(C)c(=O)c3ccccc23)cc1S(=O)(=O)NCCCN(C)C	·	9	·	·	·	·
O=C(Nc1ccccc1)C12CC1/C(=N\O)c1ccccc1O2 (centres undefined)	?	·	-8%	·	·	·
CCOc1ncccc1C(=O)Nc1ccc(Cl)c(S(=O)(=O)N2CCCC2)c1	4.5µM*	·	4%	·	·	·
Cc1ccccc1NC(=O)Cc1nc(CCl)cs1	11µM*	·	-2%	3%	20µM*	?
CCOC(=O)CCCCC(=O)c1[nH]c(=O)[nH]c1CSc1nc(-c2ccccc2)c(C#N)c(=O)[nH]1	7.9µM*	-18	3%[38.3 µM]	-5%	20µM*	45
CCOC(=O)C1(CCCc2ccccc2)CCN(C(=O)c2ocnc2C)CC1	0.89µM*	·	15%	·	·	·
COc1ccccc1NC(=O)CN1CC(=O)Nc2ccccc21	3.5µM*	·	9%	·	·	·
CCn1nc(C)c(CNC(=O)CCc2nnc(-c3ccc(C(C)=O)s3)o2)c1C	32µM*	·	9%	·	·	·
CO/N=C(\C(=O)O)c1csc(NN=C(C)C)n1	-5%	·	16%	·	·	·
Cn1nnc(NC(=S)NC(=O)c2ccco2)n1	3.5µM*	19	-14%	-5%	?	35
O=C(Nc1sc2c(c1C(=O)Nc1ccccc1)CCC2)c1ccc(Br)cc1	·	-4	·	·	·	·
Cc1ccc(NS(=O)(=O)c2ccc(C(=O)NCC3CCCO3)cc2)cc1 (centres undefined)	14%	·	-5%	·	·	·
COc1ccccc1NC(=O)CSC(N)=O	1.6µM*	1	-8%[38.3 µM]	-4%	-4%	21
CCOC(=O)c1cnn(-c2nc(SC)nc3sc4c(c23)CCCC4)c1N	1.1µM*	1	32%[38.3 µM]	1%	-10%	35
CCOc1ccc(CN(C)CC(=O)NCc2ccccc2Cl)cc1	-84%	·	26%	·	·	·
O=C(CCN1C(=O)c2ccccc2C1=O)Nc1sc2c(c1C(=O)NCc1ccco1)CCCC2	?	7	-7%[38.3 µM]	-9%	-13%	-114*
SMILES	ALDH1A1 inh	IMPase cell inh	IMPase Li cell	ALOX12 inhib	HPGD inh	PNC assembly inh
O=c1nc2ccccc2c2n1C[C@H](CN1CCN(c3ccccc3)CC1)N2	-8%	1	5%	-2%	?	·
COc1ccccc1-c1cc(NCc2cnc(C)cn2)ncn1	?	·	-1%	·	·	·
COc1ccc2c(c1)CCC1C2=NN(/C(C)=C/C(C)=O)C1c1cccc(F)c1 (centres undefined)	28µM*	·	8%	·	·	·
CCOC(=O)C1CCCN(c2cc(NCCCO)c([N+](=O)[O-])c3nonc23)C1 (centres undefined)	?	·	0%	-3%	13µM*	?
Cc1ccccc1C1C(C#N)=C2N=C(N)c3c(sc4c3CCCCC4)N2C2=C1C(=O)CC(C)(C)C2 (centres undefined)	7.1µM*	5	-13%[38.3 µM]	-9%	-5%	87
Nc1ccccc1C(=O)/C=C/c1ccccc1	8%	·	-3%	-5%	-9%	·
c1cc2c3c(c1)c1c(n3CCNC2)CCCC1	5%	2	9%	-1%	-17%	·
NS(=O)(=O)c1cccc2c1c([N+](=O)[O-])cc1[nH]c(=O)c(=O)[nH]c12	-3%	21	22%	-9%	16µM*	·
CCCOCC1CC2(CC(C)(c3csc(N)n3)OC2=O)C(=O)O1 (centres undefined)	2%	0	0%	1%	0%	-119*
COc1cc(/C=C2\SC(=Nc3ccccc3)N(CCc3c[nH]c4ccccc34)C2=O)ccc1OC(C)C(=O)O (centres undefined)	6%	·	5%	-2%	?	?
O=C(Nc1ccccn1)c1ccc2nc(-c3ccccc3)c(-c3ccccc3)nc2c1	11µM*	·	11%	·	·	·
COc1ccccc1-c1c(C)nn2c(-c3ccccc3)cc(-c3ccccc3)nc12	·	11	·	·	·	·
N=C1N(/N=C/c2ccccc2)C(=Nc2ccccc2)C(=S)N1c1ccccc1	?	-3	11%	-2%	-21%	-100*
COc1cccc(N/C=C/c2onc(C)c2[N+](=O)[O-])c1	9%	·	2%	·	·	·
CCC(=O)/C=C1/Sc2ccc(OC)cc2N1CC	1%	15	0%[38.3 µM]	3%	-12%	2
CCC(C)c1ccccc1NC(=O)COC(=O)c1ccc(C)c(NC(=O)c2ccco2)c1 (centres undefined)	40µM*	12	0%[38.3 µM]	-19%	?	?
Cc1cccc(-c2nc3ccccc3n3c(-c4ccccc4)c4c(=O)n(C)c(=O)n(C)c4c23)c1	·	0	·	·	·	·
Cn1c(=O)c2c(nc(CN3CCN(C(=O)c4ccco4)CC3)n2Cc2ccc(F)cc2)n(C)c1=O	20µM*	-6	-22%[38.3 µM]	-10%	-12%	-22
CC(=O)OC1CCC2(C)C(CCC3(C)C2C(=O)C=C2C4CC(C)(C(=O)OCCN5CCCCC5)CCC4(C)CCC23C)C1(C)C (centres undefined)	2%	-7	3%	2%	-5%	·
COc1ccc(C(=O)NC(=S)Nc2ccccc2N2CCOCC2)cc1[N+](=O)[O-]	7.1µM*	·	6%	6%	-13%	29
N#CCCN(Cc1cccnc1)C(=S)NC(=O)c1ccc(S(=O)(=O)N2CCCC2)cc1	14µM*	·	12%	·	·	·

Assay outcomes: PubChem, National Center for Advancing Translational Sciences (NCATS)
